Results as given in PubChem BioAssay AID2284143 (EPA ToxCast).
Active and inactive are the calls of the source. How the source made its calls: active means hit-call score of the fitted dose curve at least 0.9, where 1 is the maximum; inactive means score below 0.9.

These molecules were tested against human Adenosine Receptor A2A, ADORA2A (gene 135) (UniProt P29274) (assay: ERF_FR_GPCR_hADORA2A: Eurofins (ERF) G Protein-Coupled Receptor (GPCR) Radioligand Binding LeadHunter Assay for human Adenosine Receptor A2A Agonism, conducted at France lab site).
Chain of human Adenosine Receptor A2A, ADORA2A (gene 135) (P29274 whole entry, looked up): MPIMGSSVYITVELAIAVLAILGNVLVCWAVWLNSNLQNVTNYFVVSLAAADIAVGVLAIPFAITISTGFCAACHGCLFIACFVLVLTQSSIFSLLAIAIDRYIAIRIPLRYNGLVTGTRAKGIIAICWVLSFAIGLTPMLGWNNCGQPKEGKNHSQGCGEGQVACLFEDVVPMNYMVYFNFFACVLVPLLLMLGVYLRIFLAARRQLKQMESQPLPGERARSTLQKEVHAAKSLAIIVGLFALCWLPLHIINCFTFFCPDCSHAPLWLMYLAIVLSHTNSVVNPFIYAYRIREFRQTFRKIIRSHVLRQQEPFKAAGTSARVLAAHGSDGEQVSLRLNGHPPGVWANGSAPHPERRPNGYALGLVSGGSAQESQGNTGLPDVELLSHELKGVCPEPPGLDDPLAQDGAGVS
Procedure: ERF_FR_GPCR_hADORA2A is a biochemical, single-readout assay that uses extracted gene-proteins in a cell-free assay. Measurements were taken 2 hour after chemical dosing in a 96-well plate. See A2A Human Adenosine GPCR Binding (Agonist Radioligand) Assay, Cerep.ERF_FR_GPCR_hADORA2A is an assay component calculated from the ERF_FR_GPCR_hADORA2A assay. It is designed to measure radioligand binding using a type of binding reporter as detected by scintillation counting with radiometry technology.Data from the assay component ERF_FR_GPCR_hADORA2A was analyzed at the assay endpoint, ERF_FR_GPCR_hADORA2A, in the positive analysis fitting direction relative to DMSO as the negative control and baseline of activity. Using a type of binding reporter, gain-of-signal activity can be used to understand changes in binding as they relate to gene ADORA2A. To generalize the intended target to other relatable targets, this assay endpoint is annotated to the gpcr intended target family, where the subfamily is adenosine.
Human cells are incubated for 60 minutes in room temprature, using [3H]CGS 21680 ligand at 6 Kd (nM) with NECA control inhibitor.Test Sample Requirements: Minimum for 1) Screen: 60 ul of 10 mM stock -OR- 1 mg (pre-weighed) for […] uM final testing. 2) Dose Response: 90 ul of 10 mM stock -OR- 1 mg (pre-weighed) for a top concentration at 10 uM.
`O=C(/C=C/c1ccc(O)cc1)CC(=O)/C=C/c1ccc(O)cc1` was tested, and the AC50 was 421 nM (active).
